Assay results: PubChem BioAssay
Unmarked numbers belong to inactive results. For part of these data: Measured potencies and affinities stand elsewhere. Activity calls are given as the source filed them. Unless noted, no rule for the calls is given here.

Tests used:
[1] = antimalarial activity against Dd2 strain (AID 2302;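 active = growth inhibition above 50% at the single 2 µM test dose, taken to imply half-maximal potency below 2 µM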;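 also: 0% = DMSO untreated growth and 100% = chloroquine plus artemisinin killed control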); settings: P. falciparum Dd2 in RBCs, LDH growth readout, 72 h; at 2 µM; active compounds read high
[2] = HepG2 cytotoxicity, primary screen, cytotoxicity control for P. falciparum antimalarial project, cell-based, ATP luminescence (AID 2303;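 active = inhibition above 50%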;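 also: 0% = DMSO wells and 100% = digitonin-killed cells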); settings: HepG2 viability, 24-48 h, at 10 µM, active compounds read high
[3] = biological target: L-lactate dehydrogenase (Plasmodium falciparum (isolate CDC / Honduras)) (UniProt Q27743); assay: PfLDH activity inhibition – cell lysate, 3D7 strain, counter-screen for P. falciparum growth inhibition project (AID 2304);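 also: 0% = vehicle and 100% = reference inhibitor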; settings: P. falciparum 3D7 crude extract, LDH APAD/NBT absorbance; at 2 µM; active compounds read high
[4] = inhibition of 3D7 malaria parasite growth – strain 3D7 (AID 2306);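 also: 0% = DMSO wells and 100% = chloroquine plus artemisinin control wells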; settings: P. falciparum 3D7 erythrocytic growth, LDH absorbance, 72 h; at 2 µM; active compounds read high
[5] = biological target: Calcium-dependent protein kinase 1 (Plasmodium falciparum (isolate 3D7)) (UniProt P62344); assay: PfCDPK1 kinase inhibitors, biochemical, TCAMS library (AID 1159585; cut-off not given, nearly all actives have IC50 up to about 0.98 µM;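 also: inhibitors leave more ATP so luminescence rises with inhibition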); settings: recombinant PfCDPK1, Kinase-Glo ATP depletion luminescence
[6] = biological target: Plasmodium falciparum protein kinase 6 (PK6, PF3D7_1337100) (UniProt Q8IDW1); assay: PfPK6 kinase inhibitors, biochemical, TCAMS library (AID 1159586); settings: recombinant PfPK6, Kinase-Glo ATP depletion luminescence
[7] = biological target: Protein kinase 7 (PK7), Plasmodium falciparum 3D7 (PF3D7_0213400) (UniProt Q7YTF7); assay: inhibition of Plasmodium PK7 catalytic activity – biochemical, TCAMS antimalarial set, Kinase-Glo luminescence (AID 1159587); settings: recombinant PfPK7, Kinase-Glo ATP depletion luminescence
[8] = biological target: Calcium-dependent protein kinase 4 (Plasmodium falciparum (isolate 3D7)) (UniProt Q8IBS5); assay: PfCDPK4 kinase inhibitors, biochemical, TCAMS library (AID 1159588; cut-off not given, nearly all actives have IC50 up to about 0.91 µM); settings: recombinant PfCDPK4, Kinase-Glo ATP depletion luminescence
Sequence of Calcium-dependent protein kinase 4 (Plasmodium falciparum (isolate 3D7)) (Q8IBS5 whole entry, looked up): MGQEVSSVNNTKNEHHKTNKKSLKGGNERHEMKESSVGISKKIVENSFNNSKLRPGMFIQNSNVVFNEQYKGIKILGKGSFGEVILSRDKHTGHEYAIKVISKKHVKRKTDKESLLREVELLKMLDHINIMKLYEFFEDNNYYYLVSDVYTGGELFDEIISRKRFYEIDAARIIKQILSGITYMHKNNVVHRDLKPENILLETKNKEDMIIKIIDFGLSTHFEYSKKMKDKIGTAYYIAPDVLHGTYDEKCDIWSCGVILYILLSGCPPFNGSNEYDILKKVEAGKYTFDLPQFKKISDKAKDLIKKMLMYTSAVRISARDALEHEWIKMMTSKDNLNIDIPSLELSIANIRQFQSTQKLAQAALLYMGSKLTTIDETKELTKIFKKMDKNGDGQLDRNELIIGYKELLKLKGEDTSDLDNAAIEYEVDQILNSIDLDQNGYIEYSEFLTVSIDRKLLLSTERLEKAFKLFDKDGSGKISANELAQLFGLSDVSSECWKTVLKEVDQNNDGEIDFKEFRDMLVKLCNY

Sequence of Plasmodium falciparum protein kinase 6 (PK6, PF3D7_1337100) (Q8IDW1 1-305): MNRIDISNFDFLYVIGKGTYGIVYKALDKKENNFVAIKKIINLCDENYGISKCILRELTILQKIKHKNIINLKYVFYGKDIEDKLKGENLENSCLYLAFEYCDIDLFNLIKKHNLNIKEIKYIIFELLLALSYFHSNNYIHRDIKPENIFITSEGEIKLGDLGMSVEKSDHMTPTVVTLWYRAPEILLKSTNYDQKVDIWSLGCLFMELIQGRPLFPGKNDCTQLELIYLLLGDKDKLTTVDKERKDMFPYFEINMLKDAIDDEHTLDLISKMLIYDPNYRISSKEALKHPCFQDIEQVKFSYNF
Sequence of Protein kinase 7 (PK7), Plasmodium falciparum 3D7 (PF3D7_0213400) (Q7YTF7 1-343): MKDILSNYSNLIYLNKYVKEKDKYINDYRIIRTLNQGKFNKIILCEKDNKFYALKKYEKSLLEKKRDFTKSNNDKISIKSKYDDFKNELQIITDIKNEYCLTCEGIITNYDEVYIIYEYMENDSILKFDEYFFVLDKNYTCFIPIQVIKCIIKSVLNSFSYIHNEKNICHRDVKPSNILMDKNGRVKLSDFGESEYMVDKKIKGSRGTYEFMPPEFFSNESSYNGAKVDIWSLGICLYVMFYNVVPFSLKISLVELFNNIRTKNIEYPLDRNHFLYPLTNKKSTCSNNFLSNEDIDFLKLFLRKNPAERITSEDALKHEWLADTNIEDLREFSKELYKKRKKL
Sequence of L-lactate dehydrogenase (Plasmodium falciparum (isolate CDC / Honduras)) (Q27743 whole entry, looked up): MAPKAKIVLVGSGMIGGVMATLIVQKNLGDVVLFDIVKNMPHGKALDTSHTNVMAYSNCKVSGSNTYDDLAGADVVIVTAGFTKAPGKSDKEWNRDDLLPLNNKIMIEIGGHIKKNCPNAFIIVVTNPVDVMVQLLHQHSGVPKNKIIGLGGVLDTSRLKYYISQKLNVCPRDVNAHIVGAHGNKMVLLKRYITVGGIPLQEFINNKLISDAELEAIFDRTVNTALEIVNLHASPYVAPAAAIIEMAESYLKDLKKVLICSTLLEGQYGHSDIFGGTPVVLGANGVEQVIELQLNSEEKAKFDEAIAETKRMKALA
Sequence of Calcium-dependent protein kinase 1 (Plasmodium falciparum (isolate 3D7)) (P62344 whole entry, looked up): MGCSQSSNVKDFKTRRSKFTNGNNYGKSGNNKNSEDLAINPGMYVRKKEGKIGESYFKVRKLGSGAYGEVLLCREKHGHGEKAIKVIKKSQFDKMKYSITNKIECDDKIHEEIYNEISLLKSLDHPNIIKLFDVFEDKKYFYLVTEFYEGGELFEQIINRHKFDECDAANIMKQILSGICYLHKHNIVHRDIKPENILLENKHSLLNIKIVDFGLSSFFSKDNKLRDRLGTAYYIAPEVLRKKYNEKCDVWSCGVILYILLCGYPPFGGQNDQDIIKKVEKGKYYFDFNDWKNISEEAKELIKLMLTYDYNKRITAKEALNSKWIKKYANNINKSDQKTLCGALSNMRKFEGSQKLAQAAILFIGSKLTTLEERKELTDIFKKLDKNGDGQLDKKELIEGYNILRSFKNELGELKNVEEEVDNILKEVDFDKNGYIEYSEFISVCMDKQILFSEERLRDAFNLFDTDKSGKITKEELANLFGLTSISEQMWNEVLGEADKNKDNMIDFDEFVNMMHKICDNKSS

Cc1cccnc1CNc1nccc2c(C)c(C)[nH]c12
growth inhibition [1]: 28%
inhibition [2]: 27%
inhibition [3]: 0%
growth inhibition [4]: 100% (active)
outcome [5]: inactive
outcome [6]: inactive
outcome [7]: inactive
outcome [8]: inactive

CS(=O)(=O)N(c1ccccc1)c1cc(C(=O)N[C@@H](Cc2ccccc2)[C@H](O)CNC2CC2)cc(N2CCCC2=O)c1
growth inhibition [1]: 98% (active)
inhibition [2]: 1%
inhibition [3]: 4%
growth inhibition [4]: 100% (active)
outcome [5]: inactive
outcome [6]: inactive
outcome [7]: inactive
outcome [8]: inactive

Fc1ccc2nc(-c3ccc(-c4ccc(CN5CCN(c6ccncc6)CC5)cc4)cc3)[nH]c2c1
growth inhibition [1]: 101% (active)
inhibition [2]: 37%
inhibition [3]: 6%
growth inhibition [4]: 102% (active)
outcome [5]: inactive
outcome [6]: inactive
outcome [7]: inactive
outcome [8]: inactive

COc1ccc2ncc(F)c(CCN3CC[C@H](NC(=O)c4ccc5c(n4)NC(=O)CS5)[C@H](O)C3)c2n1
growth inhibition [1]: 88% (active)
inhibition [2]: 20%
inhibition [3]: 0%
growth inhibition [4]: 88% (active)
outcome [5]: inactive
outcome [6]: inactive
outcome [7]: inactive
outcome [8]: inactive

Cc1cc(N[C@@H](Cc2ccccc2)C(=O)Nc2ccccc2)nc(NCCc2ccccn2)n1
growth inhibition [1]: 50% (active)
inhibition [2]: -3%
inhibition [3]: -1%
growth inhibition [4]: 97% (active)
outcome [5]: inactive
outcome [6]: inactive
outcome [7]: inactive
outcome [8]: inactive

CC(=NN=C(N)N)C(=O)Nc1ccc(Cl)c(Cl)c1
growth inhibition [1]: 97% (active)
inhibition [2]: -3%
inhibition [3]: 0%
growth inhibition [4]: 101% (active)
outcome [5]: inactive
outcome [6]: inactive
outcome [7]: inactive
outcome [8]: inactive

O=C(NCCCCN1CCC(c2c[nH]c3ccc(-c4ccccc4)cc23)CC1)c1ccc(-c2ccccc2)cc1
growth inhibition [1]: 40%
inhibition [2]: 48%
inhibition [3]: 3%
growth inhibition [4]: 97% (active)
outcome [5]: inactive
outcome [6]: inactive
outcome [7]: inactive
outcome [8]: inactive

CC(C)(C)c1ccc(CNC(=O)c2ccc(CNC3CCC(N)CC3)s2)cc1 (stereo not drawn)
growth inhibition [1]: 10%
inhibition [2]: 41%
inhibition [3]: 4%
growth inhibition [4]: 100% (active)
outcome [5]: inactive
outcome [6]: inactive
outcome [7]: inactive
outcome [8]: inactive

COc1ccc2[nH]cc(C3CCN(CCCCCNC(=O)c4ccc(-c5ccccc5)cc4)CC3)c2c1
growth inhibition [1]: 16%
inhibition [2]: 50% (active)
inhibition [3]: -8%
growth inhibition [4]: 96% (active)
outcome [5]: inactive
outcome [6]: inactive
outcome [7]: inactive
outcome [8]: inactive

CCCCOc1ccccc1C(=O)NCc1csc(-c2ccccc2)n1
growth inhibition [1]: 91% (active)
inhibition [2]: 17%
inhibition [3]: 0%
growth inhibition [4]: 93% (active)
outcome [5]: inactive
outcome [6]: inactive
outcome [7]: inactive
outcome [8]: inactive

O=C(NC12CC3CC(CC(C3)C1)C2)C(=O)c1c[nH]c2ccccc12
growth inhibition [1]: 2%
inhibition [2]: 16%
inhibition [3]: 3%
growth inhibition [4]: 97% (active)
outcome [5]: inactive
outcome [6]: inactive
outcome [7]: inactive
outcome [8]: inactive

O=C(NC1CC1)c1ccc(N2CCCC(COc3ccc4c(c3)CCCC4)C2)nc1 (stereo not drawn)
growth inhibition [1]: 65% (active)
inhibition [2]: -5%
inhibition [3]: -5%
growth inhibition [4]: 85% (active)
outcome [5]: inactive
outcome [6]: inactive
outcome [7]: inactive
outcome [8]: inactive

COc1ccc(-c2nc(NC(=O)CS(=O)(=O)c3ccccc3)sc2C)cc1
growth inhibition [1]: 82% (active)
inhibition [2]: 7%
inhibition [3]: -9%
growth inhibition [4]: 99% (active)
outcome [5]: inactive
outcome [6]: inactive
outcome [7]: inactive
outcome [8]: inactive

Cc1ccccc1C1CCN(C2CCC(NC(=O)/C=C/c3ccc(F)c(F)c3)CC2)CC1 (stereo not drawn)
growth inhibition [1]: 7%
inhibition [2]: 34%
inhibition [3]: -1%
growth inhibition [4]: 93% (active)
outcome [5]: inactive
outcome [6]: inactive
outcome [7]: inactive
outcome [8]: inactive

CN1CCN(CCCN(Cc2csc(-c3ccc(CNCc4ccccc4)cc3)n2)C(=O)Nc2cc(Cl)cc(Cl)c2)CC1
growth inhibition [1]: 45%
inhibition [2]: 34%
inhibition [3]: -2%
growth inhibition [4]: 103% (active)
outcome [5]: inactive
outcome [6]: inactive
outcome [7]: inactive
outcome [8]: inactive

COc1cc(Cc2cnc(N)nc2N)cc(OCCCCCC(N)=O)c1OC
growth inhibition [1]: -3%
inhibition [2]: -33%
inhibition [3]: 0%
growth inhibition [4]: 90% (active)
outcome [5]: inactive
outcome [6]: inactive
outcome [7]: inactive
outcome [8]: inactive

CC(CNC(=O)C(c1cc2ccccc2o1)N1CCN(C(c2ccccc2)c2ccccc2)CC1)c1ccccc1 (stereo not drawn)
growth inhibition [1]: 89% (active)
inhibition [2]: 2%
inhibition [3]: -5%
growth inhibition [4]: 99% (active)
outcome [5]: inactive
outcome [6]: inactive
outcome [7]: inactive
outcome [8]: inactive

CC(C)N1CCN(c2ccc(OCCCN3CCN(c4cccc(Cl)c4Cl)CC3)c(C(F)(F)F)c2)CC1
growth inhibition [1]: 37%
inhibition [2]: 79% (active)
inhibition [3]: 0%
growth inhibition [4]: 94% (active)
outcome [5]: inactive
outcome [6]: inactive
outcome [7]: inactive
outcome [8]: inactive

COc1cc(CNCCCCCCNCc2cc(OC)c3ccccc3c2OC)c(OC)c2ccccc12
growth inhibition [1]: 40%
inhibition [2]: 99% (active)
inhibition [3]: -2%
growth inhibition [4]: 102% (active)
outcome [5]: inactive
outcome [6]: inactive
outcome [7]: inactive
outcome [8]: inactive

CCCOc1ccccc1-c1nc2[nH]c3c(c2c(=O)[nH]1)CCN(C)C3
growth inhibition [1]: 70% (active)
inhibition [2]: 8%
inhibition [3]: -6%
growth inhibition [4]: 87% (active)
outcome [5]: inactive
outcome [6]: inactive
outcome [7]: inactive
outcome [8]: inactive

CC(=O)Nc1cc(C(=O)Nc2cccc(-c3cccc(-c4nc5c(C)cccc5[nH]4)c3)c2)ccc1C
growth inhibition [1]: 62% (active)
inhibition [2]: 25%
inhibition [3]: 1%
growth inhibition [4]: 100% (active)
outcome [5]: inactive
outcome [6]: inactive
outcome [7]: inactive
outcome [8]: inactive

O=C(NCCCCCN1CCC(c2ccc(O)cc2)CC1)c1ccc(-c2ccccc2)cc1
growth inhibition [1]: -7%
inhibition [2]: 28%
inhibition [3]: -1%
growth inhibition [4]: 92% (active)
outcome [5]: inactive
outcome [6]: inactive
outcome [7]: inactive
outcome [8]: inactive

CCOC(=O)c1cnc2c(OC)cc(OC)c(Cl)c2c1Nc1cccc(C)c1
growth inhibition [1]: 20%
inhibition [2]: 0%
inhibition [3]: -2%
growth inhibition [4]: 95% (active)
outcome [5]: inactive
outcome [6]: inactive
outcome [7]: inactive
outcome [8]: inactive

O=C(Nc1ccc(F)cc1F)NC1CCN(CCCCCNC(=O)[C@@H]2C[C@H]2c2ccc(Cl)c(Cl)c2)CC1
growth inhibition [1]: 32%
inhibition [2]: 41%
inhibition [3]: 1%
growth inhibition [4]: 100% (active)
outcome [5]: inactive
outcome [6]: inactive
outcome [7]: inactive
outcome [8]: inactive

COc1ccc2nccc([C@@H](O)CN3CCC(NCc4ccc5c(c4)OCCO5)CC3)c2c1
growth inhibition [1]: 92% (active)
inhibition [2]: 9%
inhibition [3]: -4%
growth inhibition [4]: 101% (active)
outcome [5]: inactive
outcome [6]: inactive
outcome [7]: inactive
outcome [8]: inactive

C[C@@H]([C@@H](CCCCc1ccccc1)C(=O)N[C@H](C(=O)Nc1cccnc1)C(C)(C)C)N(O)C=O
growth inhibition [1]: 98% (active)
inhibition [2]: 0%
inhibition [3]: 0%
growth inhibition [4]: 98% (active)
outcome [5]: inactive
outcome [6]: inactive
outcome [7]: inactive
outcome [8]: inactive

CC(C)CCNCc1ccc(OCc2ccccc2COc2ccc(CNCCC(C)C)cc2I)c(I)c1
growth inhibition [1]: 78% (active)
inhibition [2]: 99% (active)
inhibition [3]: 0%
growth inhibition [4]: 101% (active)
outcome [5]: inactive
outcome [6]: inactive
outcome [7]: inactive
outcome [8]: inactive

COc1cc(NC(=O)c2ccc3oc4ccccc4c3c2)ccc1OCCN1CCCCC1
growth inhibition [1]: 11%
inhibition [2]: 12%
inhibition [3]: -4%
growth inhibition [4]: 89% (active)
outcome [5]: inactive
outcome [6]: inactive
outcome [7]: inactive
outcome [8]: inactive

O=C1C(C2CCC(c3ccc(Cl)cc3)CC2)=C2OCC3COC2(O3)c2ccccc21 (stereo not drawn)
growth inhibition [1]: 97% (active)
inhibition [2]: 7%
inhibition [3]: -2%
growth inhibition [4]: 98% (active)
outcome [5]: inactive
outcome [6]: inactive
outcome [7]: inactive
outcome [8]: inactive

COc1cc(C(=O)NCc2nn(CCN3CCC(N4CCCC4)CC3)cc2-c2ccc(Cl)c(Cl)c2)cc(OC)c1OC
growth inhibition [1]: -8%
inhibition [2]: 16%
inhibition [3]: -1%
growth inhibition [4]: 97% (active)
outcome [5]: inactive
outcome [6]: inactive
outcome [7]: inactive
outcome [8]: inactive

Clc1cccnc1N1CCN(c2ncccc2Cl)CC1
growth inhibition [1]: 0%
inhibition [2]: 2%
inhibition [3]: 4%
growth inhibition [4]: 97% (active)
outcome [5]: inactive
outcome [6]: inactive
outcome [7]: inactive
outcome [8]: inactive

O=C(NCCCCN1CCN(c2cccc3c2OCCO3)CC1)c1ccc(NC(=O)c2cc(Cl)cc(Cl)c2)cc1
growth inhibition [1]: 89% (active)
inhibition [2]: 21%
inhibition [3]: -3%
growth inhibition [4]: 101% (active)
outcome [5]: inactive
outcome [6]: inactive
outcome [7]: inactive
outcome [8]: inactive

Cc1cc(F)ccc1-c1nc(NCCCN2CCCC2=O)nc2c1ccc(=O)n2-c1c(F)cccc1F
growth inhibition [1]: 80% (active)
inhibition [2]: -7%
inhibition [3]: -5%
growth inhibition [4]: 88% (active)
outcome [5]: inactive
outcome [6]: inactive
outcome [7]: inactive
outcome [8]: inactive

COc1ccc(CNC2CCN(C)CC2)cc1-c1ccc(S(=O)(=O)NCc2ccccc2)s1
growth inhibition [1]: 101% (active)
inhibition [2]: 62% (active)
inhibition [3]: 0%
growth inhibition [4]: 101% (active)
outcome [5]: inactive
outcome [6]: inactive
outcome [7]: inactive
outcome [8]: inactive

CN(CCN)Cc1ccc(-c2ccc(-c3nc4ccc(C(F)(F)F)cc4[nH]3)s2)cc1
growth inhibition [1]: 98% (active)
inhibition [2]: 37%
inhibition [3]: 2%
growth inhibition [4]: 98% (active)
outcome [5]: inactive
outcome [6]: inactive
outcome [7]: inactive
outcome [8]: inactive

O=C(c1ccc(-c2cccc(-c3nc4ccc(F)cc4[nH]3)c2)cc1)N1CCCCC1CN1CCC(O)C1 (stereo not drawn)
growth inhibition [1]: -4%
inhibition [2]: 11%
inhibition [3]: -1%
growth inhibition [4]: 91% (active)
outcome [5]: inactive
outcome [6]: inactive
outcome [7]: inactive
outcome [8]: inactive
